Source: PubChem BioAssay (The Scripps Research Institute Molecular Screening Center)
This is a sample that favours compounds with a hit; in the whole collection about 3.1% have one here.
Rin1 Abl inh: human Rin1-Abl interaction inhibition | TR-FRET Rin1/Abl binding, biochemical | 360,000 compounds, 0.4% hits | inhibition, % at 7.35 µM | P00519+Q13671; in the data active = inhibition above about 5%, passing the limit was not always enough
PAFAH1B3 FP inh: inhibitors of human PAFAH1B3; 340,000 compounds, 0.28% hits; recombinant PAFAH1B3, FP-rhodamine probe, fluorescence polarization; inhibition, % at 3.39 µM; AID 492972; Q15102;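 active = inhibition above the screen-wide average of all tested compounds plus 3 SD, cut at about 25% in these data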;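 note: 0% = enzyme with DMSO only and 100% = wells lacking PAFAH1B3 protein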
E coli Lon inh: inhibitors of E. coli Lon protease. inhibition, % at 7.94 µM. purified E. coli Lon protease, fluorescence polarization. 360,000 compounds, 0.42% hits; in the data active = inhibition above about 13%, passing the limit was not always enough;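 note: 0% = enzyme with probe and DMSO and 100% = no enzyme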
pPAFAH FP inh: pPAFAH (human) enzyme inhibition. recombinant pPAFAH, FP-rhodamine probe fluorescence polarization. inhibition, % at 3.39 µM. 330,000 compounds, 1.5% hits. Q13093;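 active = inhibition above the mean inhibition across the screen plus 3 SD, cut at about 25% in these data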;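 note: inhibitors block binding of the rhodamine activity-based probe so polarization drops; 0% = enzyme with DMSO and 100% = wells lacking pPAFAH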
Target sequence (Q13093 whole entry, looked up): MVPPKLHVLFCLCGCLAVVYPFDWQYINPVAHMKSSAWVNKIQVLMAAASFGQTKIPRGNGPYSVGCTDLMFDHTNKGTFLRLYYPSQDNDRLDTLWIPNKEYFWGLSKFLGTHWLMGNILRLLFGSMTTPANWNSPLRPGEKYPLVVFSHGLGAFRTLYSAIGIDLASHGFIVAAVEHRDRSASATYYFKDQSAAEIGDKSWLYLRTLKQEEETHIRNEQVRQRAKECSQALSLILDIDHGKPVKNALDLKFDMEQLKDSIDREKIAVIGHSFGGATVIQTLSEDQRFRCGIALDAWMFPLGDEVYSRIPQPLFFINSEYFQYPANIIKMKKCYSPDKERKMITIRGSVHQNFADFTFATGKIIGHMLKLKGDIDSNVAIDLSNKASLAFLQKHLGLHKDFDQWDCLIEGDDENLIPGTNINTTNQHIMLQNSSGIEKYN
PAFAH1B2 inh: inhibitors of human PAFAH1B2; 340,000 compounds, 1.2% hits; inhibition, % at 3.39 µM; AID 492953; recombinant PAFAH1B2, FP-rhodamine activity probe, fluorescence polarization; P68402;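 active = inhibition above the mean of all tested compounds plus 3 SD, cut at about 24% in these data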;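 note: 0% = enzyme with DMSO and 100% = wells lacking PAFAH1B2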
Target sequence (P68402 whole entry, looked up): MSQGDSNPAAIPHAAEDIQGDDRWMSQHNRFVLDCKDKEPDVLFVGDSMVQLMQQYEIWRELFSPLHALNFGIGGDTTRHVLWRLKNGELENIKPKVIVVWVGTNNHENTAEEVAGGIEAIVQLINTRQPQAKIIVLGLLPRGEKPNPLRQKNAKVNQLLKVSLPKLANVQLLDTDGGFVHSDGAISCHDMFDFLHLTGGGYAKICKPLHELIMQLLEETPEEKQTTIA
PAFAH2 FP inh: PAFAH2 (human) inhibition. recombinant PAFAH2, FP-rhodamine activity probe, fluorescence polarization. inhibition, % at 3.39 µM. 340,000 compounds, 0.99% hits. AID 492956;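 active = inhibition above the mean over all tested compounds plus 3 SD, cut at about 30% in these data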;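 note: inhibitors block probe labeling of enzyme so polarization drops; 0% = enzyme with DMSO and 100% = wells lacking PAFAH2 protein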
PAFAH2 confirm: confirmation of human PAFAH2 inhibitors | AID 493030 | 2,300 compounds, 65% hits | inhibition, % at 3.39 µM | shares compounds with PAFAH2 FP inh | recombinant PAFAH2, FP-rhodamine activity probe, fluorescence polarization;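 active = mean inhibition over three repeats above a set limit taken from the earlier primary screen, cut at about 30% in these data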;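 note: inhibitor blocks binding of rhodamine activity probe so polarization falls; 0% = enzyme with DMSO and 100% = wells lacking PAFAH2 protein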
Active calls of the source: *.

For O=C(COC(=O)/C=C/c1ccco1)Nc1cc(S(=O)(=O)N2CCOCC2)ccc1Cl the results were Rin1 Abl inh 1, PAFAH1B3 FP inh -2, E coli Lon inh 11, pPAFAH FP inh 6, PAFAH1B2 inh 2, PAFAH2 FP inh 42* and PAFAH2 confirm 37*.
Screening Nc1nc(SCC(=O)c2cccs2)n[nH]1 returned Rin1 Abl inh 0, PAFAH1B3 FP inh -5, E coli Lon inh 1, pPAFAH FP inh 3, PAFAH1B2 inh 4 and PAFAH2 FP inh -8.
Screening Cc1noc(C)c1C(=O)OCC(=O)Nc1c(F)cccc1F returned Rin1 Abl inh -1, PAFAH1B3 FP inh 3, E coli Lon inh -9, pPAFAH FP inh 3, PAFAH1B2 inh 0 and PAFAH2 FP inh -6.
For COc1cc(/C=C/C(=O)OCC(=O)NCc2ccco2)ccc1OCC#N the results were Rin1 Abl inh 0, PAFAH1B3 FP inh 14, E coli Lon inh -1, pPAFAH FP inh 5, PAFAH1B2 inh 2, PAFAH2 FP inh 44* and PAFAH2 confirm 37*.
For O=C(COC(=O)c1ccc(Cl)cc1)NC1CCCCCC1 the results were Rin1 Abl inh -2, PAFAH1B3 FP inh 4, E coli Lon inh -1, pPAFAH FP inh 9, PAFAH1B2 inh 4, PAFAH2 FP inh 78* and PAFAH2 confirm 79*.
`CC1(C)C(/C=C/C=C/C=C/C=C2\N(CCCCS(=O)(=O)O)c3ccc4ccccc4c3C2(C)C)=[N+](CCCCS(=O)(=O)[O-])c2ccc3ccccc3c21` gave Rin1 Abl inh 9, PAFAH1B3 FP inh -32, E coli Lon inh -26, pPAFAH FP inh 29*, PAFAH1B2 inh -12, PAFAH2 FP inh 43* and PAFAH2 confirm 26.
`O=C(COC(=O)/C=C/c1ccc(F)cc1)NCC1CCCO1` (configuration not stated) gave Rin1 Abl inh 1, PAFAH1B3 FP inh 15, E coli Lon inh -4, pPAFAH FP inh 2, PAFAH1B2 inh 1, PAFAH2 FP inh 38* and PAFAH2 confirm 26.
COc1cccc(C(=O)OCC(=O)NCCc2ccccc2)c1OC was read as Rin1 Abl inh -2, PAFAH1B3 FP inh 9, E coli Lon inh -3, pPAFAH FP inh 15, PAFAH1B2 inh -1, PAFAH2 FP inh 58* and PAFAH2 confirm 44*.
Screening O=C(O)CC1NC(=S)N(Cc2ccccc2)C1=O (configuration not stated) returned Rin1 Abl inh -2 and E coli Lon inh -28.
For O=C(COC(=O)c1ccc2c(c1)OCCO2)NCCC1=CCCCC1 the results were Rin1 Abl inh 3, PAFAH1B3 FP inh 2, E coli Lon inh -1, pPAFAH FP inh 17, PAFAH1B2 inh -1, PAFAH2 FP inh 58* and PAFAH2 confirm 47*.
For O=C(COC(=O)CC1CCCCC1)Nc1c(Cl)cccc1Cl the results were Rin1 Abl inh -1, PAFAH1B3 FP inh 3, E coli Lon inh -5, pPAFAH FP inh 20, PAFAH1B2 inh 7, PAFAH2 FP inh 38* and PAFAH2 confirm 31*.
For COC(=O)c1ccc(CNC(=O)C2CCC(=O)N(C3CCCCCC3)C2)cc1 (configuration not stated) the results were Rin1 Abl inh 1, PAFAH1B3 FP inh 6, E coli Lon inh -9, pPAFAH FP inh 6, PAFAH1B2 inh 0 and PAFAH2 FP inh -3.
Screening N#Cc1cccc(-c2cn(S(=O)(=O)c3ccc(Cl)cc3)nc2N)c1 returned Rin1 Abl inh 3, PAFAH1B3 FP inh -7, E coli Lon inh 0, pPAFAH FP inh 4, PAFAH1B2 inh 5 and PAFAH2 FP inh 1.
Screening Cc1ccc(Cl)c(NC(=O)CSc2n[nH]c(=O)n2C2CC2)c1Cl returned Rin1 Abl inh 1, PAFAH1B3 FP inh 7, E coli Lon inh 4, pPAFAH FP inh 0, PAFAH1B2 inh 6 and PAFAH2 FP inh 6.
For OC[C@@H]1CN(CCN2CCOCC2)C[C@H](n2cnc3c(N4CCOCC4)ncnc32)O1 the results were Rin1 Abl inh -3 and E coli Lon inh -3.
`Cc1ccc(Oc2nnc(-c3cccs3)c3ccccc23)cc1` gave Rin1 Abl inh -2, PAFAH1B3 FP inh 6, E coli Lon inh 9, pPAFAH FP inh 2, PAFAH1B2 inh 3 and PAFAH2 FP inh -4.
COc1ccccc1C(CNC(=O)C1CC(=O)N(Cc2ccc(C)cc2)C1)N1CCCC1 (configuration not stated) was read as Rin1 Abl inh -2, PAFAH1B3 FP inh -3, E coli Lon inh 2, pPAFAH FP inh -1, PAFAH1B2 inh 0 and PAFAH2 FP inh 0.
Screening CC(C)c1ccc(/C=N/NC(=O)c2nnn(-c3nonc3N)c2CN(C)C2CCCCC2)cc1 returned Rin1 Abl inh -2, PAFAH1B3 FP inh 8, E coli Lon inh 1, pPAFAH FP inh 1, PAFAH1B2 inh 3 and PAFAH2 FP inh -1.
For O=C(COC(=O)CC1CC2CCC1C2)Nc1c(F)cccc1F (configuration not stated) the results were Rin1 Abl inh 1, PAFAH1B3 FP inh 0, E coli Lon inh 6, pPAFAH FP inh 24, PAFAH1B2 inh 3 and PAFAH2 FP inh 22.
`O=C(COC(=O)/C=C/c1cccc(Br)c1)NC1CC1` gave Rin1 Abl inh -1, PAFAH1B3 FP inh -1, E coli Lon inh -3, pPAFAH FP inh 4, PAFAH1B2 inh 3, PAFAH2 FP inh 32* and PAFAH2 confirm 24.
`COC(=O)[C@H](CC(C)C)NC(=O)/C=C/[C@H]1O[C@@H](n2ccc(=O)[nH]c2=O)[C@H](O)[C@@H]1O` gave Rin1 Abl inh 4 and E coli Lon inh -9.
CC(C)Cc1nnc(NC(=O)C2CCCC2)s1 was read as Rin1 Abl inh 2, PAFAH1B3 FP inh 1, E coli Lon inh 0, pPAFAH FP inh 3, PAFAH1B2 inh 0 and PAFAH2 FP inh 10.
Screening CN(C)S(=O)(=O)c1cccc(C(=O)Nc2cc(S(=O)(=O)N3CCOCC3)ccc2O)c1 returned Rin1 Abl inh 0, PAFAH1B3 FP inh 6, E coli Lon inh 1, PAFAH1B2 inh -3, PAFAH2 FP inh 50* and PAFAH2 confirm 50*.
For COc1ccc(CCN=C(N)NS(=O)(=O)c2ccc(C)c(C)c2)cc1 the results were Rin1 Abl inh -1, PAFAH1B3 FP inh 0, E coli Lon inh 6, pPAFAH FP inh 1, PAFAH1B2 inh 3 and PAFAH2 FP inh 1.
For COc1ccc(-c2oc3cc(OC(C)=O)cc(OC(C)=O)c3c(=O)c2OC)cc1 the results were Rin1 Abl inh 1, PAFAH1B3 FP inh 2, E coli Lon inh 9, PAFAH1B2 inh 0 and PAFAH2 FP inh 4.
Cc1cccc(C)c1NC(=O)COC(=O)/C=C/c1ccc(S(=O)(=O)N2CCOCC2)cc1 was read as Rin1 Abl inh 0, PAFAH1B3 FP inh 8, E coli Lon inh -3, pPAFAH FP inh 1, PAFAH1B2 inh 8, PAFAH2 FP inh 45* and PAFAH2 confirm 29.
Screening O=C(COc1ccccc1Cl)NCCNC(=O)c1cccnc1 returned Rin1 Abl inh 2, PAFAH1B3 FP inh 4, E coli Lon inh -2, pPAFAH FP inh -10, PAFAH1B2 inh -4 and PAFAH2 FP inh -4.
